# MsrA inh: bovine MsrA enzyme inhibitors, primary screen, biochemical, absorbance, HTS; Methionine sulfoxide reductase A (Bos taurus); hit rate 0.75% among 360,000; inhibition, % at 15.5 µM; purified bovine MsrA, absorbance read-out; in the data active = inhibition above about 4.5%;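 also: 0% = vehicle wells with enzyme and 100% = reference inhibitor wells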
# MsrA act: bovine MsrA enzyme activators, primary screen, biochemical, absorbance, HTS. purified bovine MsrA, absorbance read-out. activation, % at 10.6 µM. hit rate 0.3% among 360,000. AID 602163, 2012; in the data active = activation above about 7.5%;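 also: 0% = vehicle and 100% = reference activator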
# PKA-R2B activ: activators of PKA-R2B holoenzyme, primary screen, biochemical, fluorescence polarization, Cy5-IP20, human; hit rate 0.079% among 340,000; activation, % at 11.4 µM; AID 504700, 2011; PKA-R2B holoenzyme dissociation; R2B truncated from residue 108, S112A mutant; 0% DMSO only, 100% 113 µM cGMP; cAMP-dependent protein kinase catalytic subunit beta (Homo sapiens) + cAMP-dependent …;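 active = activation above a cutoff set at the mean over all compounds plus 3 SD, cut at about 18% in these data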;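 also: higher means more holoenzyme dissociation and a rise in polarization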
# PKA-R1A activ: activators of PKA-R1A holoenzyme, primary screen, biochemical, fluorescence polarization, Cy5-IP20, bovine R1A, mouse PKAc; activation, % at 11.4 µM; cAMP-dependent protein kinase type I-alpha regulatory subunit (Bos taurus) + …; hit rate 0.083% among 340,000; PKA-R1A dissociation; scaled: DMSO 0%, 113 µM cGMP 100%;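 active = percent activation above the mean of all tested compounds plus 3 SD, cut at about 19% in these data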;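 also: higher means more PKAc released from R1A so a rise in polarization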
# R1A FP artifact: FP signal interference without PKA proteins, confirmation, artefact control for PKA-R1A activator project, biochemical, fluorescence polarization, triplicate; hit rate 7% among 280; activation, % at 11.4 µM; Cy5-IP20 peptide alone, fluorescence polarization artifact counterscreen; AID 504799, 2011; shares compounds with PKA-R1A activ;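 active = mean activation over triplicate runs exceeds the adjusted cutoff derived for the parent primary screen, cut at about 19% in these data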;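 also: no PKA protein present so any polarization rise reflects compound interference; 0% = tracer peptide mix alone and 100% = mix with added PKA catalytic subunit; higher means stronger polarization artifact and likely false positive in parent screen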
# PKA-R1A confirm: activators of PKA-R1A holoenzyme, confirmation, biochemical, fluorescence polarization, Cy5-IP20, triplicate | shares compounds with PKA-R1A activ | PKA-R1A holoenzyme dissociation | activation, % at 11.4 µM | hit rate 9% among 280 | AID 504800, 2011;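 active = mean activation over replicate wells exceeds the adjusted hit threshold taken from the earlier primary screen, cut at about 20% in these data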;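 also: 0% = holoenzyme mix with DMSO only and 100% = cGMP-activated control wells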
# Target sequence (P00514 whole entry, looked up): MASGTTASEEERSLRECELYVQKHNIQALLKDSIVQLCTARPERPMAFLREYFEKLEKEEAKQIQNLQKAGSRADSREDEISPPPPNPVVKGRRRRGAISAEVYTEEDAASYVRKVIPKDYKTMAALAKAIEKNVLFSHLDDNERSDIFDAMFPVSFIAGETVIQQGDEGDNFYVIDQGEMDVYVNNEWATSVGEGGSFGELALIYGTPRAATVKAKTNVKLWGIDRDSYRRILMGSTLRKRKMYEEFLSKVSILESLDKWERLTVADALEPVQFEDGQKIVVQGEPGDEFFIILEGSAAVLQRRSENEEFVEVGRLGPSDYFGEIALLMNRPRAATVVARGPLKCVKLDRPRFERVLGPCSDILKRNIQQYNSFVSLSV
# The depositor's hits bear a star; . = not tested or not shown. This is a sample that favours compounds with a hit; in the whole collection about 1.1% have one here.
SMILES,MsrA inh,MsrA act,PKA-R2B activ,PKA-R1A activ,R1A FP artifact,PKA-R1A confirm
Nc1[nH]c(N=NC(=O)c2ccc(F)cc2)c2ccccc12,4,-12,5,-5,.,.
COc1ccc2c(c1)[C@@H](NC(=O)c1ccncc1)[C@@H]1Cc3ccccc3[C@H]21,-2,.,.,.,.,.
O=C(O)CN1C(=O)/C(=C\c2cc(Br)ccc2OCc2ccc([N+](=O)[O-])cc2)SC1=S,2,-4,1,25*,1,1
COc1ccc(/C=C2\SC(=O)N(CC(=O)Nc3ccccc3O)C2=O)cc1OC,1,-2,-2,4,.,.
O=c1c(-c2ccccc2)c(O)c2c(n1-c1ccccc1)CCCC2,2,-2,3,-4,.,.
COc1ccc(/C=C(\C#N)C(=O)N=CN(C)C)cc1,1,-2,-2,-6,.,.
COc1ccc(CCNC(=O)Cn2cnc3sc(C)c(-c4ccc(F)cc4)c3c2=O)cc1OC,-1,-1,-1,19*,2,5
COC(=O)C1=C(C)N(C)C(=NCC2CC2)NC1c1ccc(Cl)cc1 (stereo unspecified),0,.,.,.,.,.
COc1cccc(C2C(C(N)=O)=C(C)Nc3nc(-c4ccccc4Cl)nn32)c1 (stereo unspecified),0,3,-9,19*,1,-3
CC[C@@]1(C(=O)OC)N[C@H](CN(C)C(=O)COC)[C@@H]2C(=O)N(C)C(=O)[C@@H]21,-2,-2,1,-11,.,.
CC(C)(C)C(=O)NCc1ccc(C(=O)CSc2nnc(C3CC3)n2C2CC2)s1,1,-5,0,20*,-2,0
O=C(O)c1ccc(-n2cccn2)c([N+](=O)[O-])c1,4,-15,0,20*,0,2
O=C(O)c1ccc2cccnc2n1,1,-2,2,20*,5,2
O=C(c1cccnc1Cl)N1CCOCC1,2,-1,2,-8,.,.
Cc1nn2c(NCC(C)C)c3c(nc2c1-c1ccccc1)CCC3,.,-2,6,20*,2,0
Nc1nc2cc3c(cc2cc1C(=O)NCCc1c[nH]c2ccccc12)OCO3,1,.,.,.,.,.
CC(C)c1cc(C(=O)N/N=C/C=C/c2ccccc2)n[nH]1,2,-5,-7,-6,.,.
COc1ccc(-c2[nH]n(-c3ccc([N+](=O)[O-])cc3)c(=O)c2C=NCC2CCCO2)cc1 (stereo unspecified),2,-3,10,20*,4,2
O=C(COc1ccccc1Cl)NCCc1ccc2c(c1)OCCO2,-1,-5,-10,21*,-3,4
O=C(Nc1cccc(Cl)c1)Nc1nnc(-c2ccncc2)s1,1,-5,7,22*,26*,26*
CC(C(=O)Nc1ccccc1)c1ccc(-c2ccccc2)c(F)c1 (stereo unspecified),.,-1,-4,-6,.,.
Cc1ccc(NC(=O)CSc2nc3ccccc3c(=O)n2CC2CCCO2)cc1 (stereo unspecified),0,-2,3,19*,-4,3
C[C@H]1CN(c2ccc(N3CCNC[C@@H]3C)cc2C#N)CCN1Cc1ccccc1,0,.,.,.,.,.
CN(C)c1cccc2c(S(=O)(=O)NC(=O)[C@H]3O[C@@H](n4ccc(=O)[nH]c4=O)[C@H](O)[C@@H]3O)cccc12,1,.,.,.,.,.
COc1ccc(OCc2cccc(C(=O)O)c2)cc1,0,0,-11,13,.,.
SMILES,MsrA inh,MsrA act,PKA-R2B activ,PKA-R1A activ,R1A FP artifact,PKA-R1A confirm
CC(OC(=O)CCOc1ccccc1)C(=O)Nc1ccc(Cl)cn1 (stereo unspecified),1,-15,-5,22*,-2,-2
C#CCOCCOCCOCCNc1nc(N2CCN(C(=O)[C@H]([C@@H](C)CC)n3cc([C@@H](N)CC(C)C)nn3)CC2)nc(N2CCN(C(=O)[C@H](CCCCN)n3cc([C@@H](N)CO)nn3)CC2)n1,.,0,0,20*,5,1
CN(C)c1cccc2c(S(=O)(=O)NCC3CCN(C(=O)C(=O)c4cc5ccccc5o4)CC3)cccc12,0,.,.,.,.,.
COc1ccc(C(=O)N2CCCC(Nc3ccc(C)c(C)c3)C2)c(OC)n1 (stereo unspecified),-1,-4,12,23*,2,-4
COc1ccc(/C=C(/C#N)S(=O)(=O)c2ccc(C)cc2)cc1,0,-1,-9,2,.,.
COC(=O)c1ccc(N)c2c(N)ccc(C(=O)OC)c12,1,.,.,.,.,.
O=C(CCC(=O)c1ccccc1)Nc1ccc(C(=O)O)cc1,0,4,-1,19*,1,-1
COC(=O)[C@]12C[C@H](CC(=O)NCc3cccs3)C(=O)N(CCC3=CCCCC3)C1=C[C@H](C(C)(C)C)O[C@@H]2C,1,.,.,.,.,.
COc1ccccc1CNC(=O)C(C)NS(=O)(=O)c1ccccc1 (stereo unspecified),0,1,5,19*,1,0
CC1C(=O)N(Cc2cn(CCC3OCCO3)nn2)CCS(=O)(=O)N1Cc1ccc(-c2ccc(F)cc2)cc1 (stereo unspecified),0,-3,-13,20*,2,2
CCOc1ccc(N=Cc2ccc([N+](=O)[O-])cc2)c(O)c1,0,6,-9,21*,1,5
COc1cc2c(cc1OC)CN(C(=O)C(CCSC)NS(=O)(=O)c1ccc(C)cc1)CC2 (stereo unspecified),1,-2,-10,20*,-1,-2
Nc1nc(SCC(=O)Nc2ccc3c(c2)CCC3)n[nH]1,-2,-11,-5,19*,6,1
CCOC(=O)c1cc(C(=O)OCC)c(=O)[nH]c1C,1,-6,6,16,.,.
Cc1ccc(CNC(=O)CN(c2ccc(Cl)cc2)S(C)(=O)=O)cc1,0,-3,-13,21*,3,0
O=C1C2C3C=CC(C3)C2C(=O)N1CCC(=O)N1CCc2ccccc21 (stereo unspecified),0,-5,-7,23*,2,4
C/C(=N\NC(=O)c1ccc(F)cc1)c1ccc(N2CCOCC2)cc1,2,-3,4,4,.,.
CSc1ncccc1C(=O)OCC(=O)NC1CC1,1,-2,8,20*,4,3
CCCCC(=O)Nc1ccc(NC(=O)C2CC2)cn1,-1,-2,-1,20*,5,5
Fc1ccc(-c2ccc3c(c2)C2CC3CCN2)cc1 (stereo unspecified),-1,-6,-12,-16,.,.
CCC1=NN(C(=O)Cc2ccc(OC)cc2)C(O)(C(F)(F)F)C1 (stereo unspecified),1,0,8,19*,3,-1
CSc1nc(C)cc(/C=C\c2ccccc2)c1C#N,-2,0,1,20*,1,1
CC[n+]1c(P(=O)([O-])c2ccccc2)[nH]c2ccccc21,-1,1,-5,21*,6,4
Cc1cc(C)nc(NS(=O)(=O)c2ccc(NC(=O)C(C)C)cc2)n1,0,-1,-6,-12,.,.

# Bioassay records from PubChem.
